The target of assay [1] is Rap guanine nucleotide exchange factor 3 (Homo sapiens) (UniProt O95398). Briefly: Confirmatory qHTS for antagonist of cAMP-regulated guanine nucleotide exchange factor 3 (EPAC1) (AID 1645880). Further: nearly all actives have a fitted effect of over 55% in size. Further: potency means the concentration at half of the fitted maximal effect. Put shortly:
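Released BODIPY-GDP fluoresces less than Rap1-bound BODIPY-GDP; the signal is followed at 480/540 nm at 5-min intervals over 30 min, after 5 min at room temperature. Reactions contain 100 nM EPAC1, 250 nM RAP1B-BODIPY-GDP and 50 uM GDP; results are normalized to ATA and DMSO.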
Background: qHTS replaces the single test concentration by a dilution series.

Assay [2] shares this target. Briefly: Confirmatory qHTS for agonist of cAMP-regulated guanine nucleotide exchange factor 3 (EPAC1) (AID 1645881).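 Further: EPAC1 catalysed release of BODIPY-GDP from Rap1B seen as fluorescence loss; 100% = effect of cAMP agonist control; nearly all actives have a fitted effect of over 75% in size.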
The target in assay [3] is Rap guanine nucleotide exchange factor 4 (Homo sapiens) (UniProt Q8WZA2). Briefly: Confirmatory qHTS for agonist of cAMP-regulated guanine nucleotide exchange factor 4 (EPAC2) (AID 1645884).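 Further: nucleotide exchange releases bodipy-GDP from Rap1 and this lowers its fluorescence; on the % scale 0 is the no-effect control and ±100 the full control effect; nearly all actives have a fitted effect of over 65% in size.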
Rap guanine nucleotide exchange factor 4 (Homo sapiens), sequence (Q8WZA2 whole entry, looked up): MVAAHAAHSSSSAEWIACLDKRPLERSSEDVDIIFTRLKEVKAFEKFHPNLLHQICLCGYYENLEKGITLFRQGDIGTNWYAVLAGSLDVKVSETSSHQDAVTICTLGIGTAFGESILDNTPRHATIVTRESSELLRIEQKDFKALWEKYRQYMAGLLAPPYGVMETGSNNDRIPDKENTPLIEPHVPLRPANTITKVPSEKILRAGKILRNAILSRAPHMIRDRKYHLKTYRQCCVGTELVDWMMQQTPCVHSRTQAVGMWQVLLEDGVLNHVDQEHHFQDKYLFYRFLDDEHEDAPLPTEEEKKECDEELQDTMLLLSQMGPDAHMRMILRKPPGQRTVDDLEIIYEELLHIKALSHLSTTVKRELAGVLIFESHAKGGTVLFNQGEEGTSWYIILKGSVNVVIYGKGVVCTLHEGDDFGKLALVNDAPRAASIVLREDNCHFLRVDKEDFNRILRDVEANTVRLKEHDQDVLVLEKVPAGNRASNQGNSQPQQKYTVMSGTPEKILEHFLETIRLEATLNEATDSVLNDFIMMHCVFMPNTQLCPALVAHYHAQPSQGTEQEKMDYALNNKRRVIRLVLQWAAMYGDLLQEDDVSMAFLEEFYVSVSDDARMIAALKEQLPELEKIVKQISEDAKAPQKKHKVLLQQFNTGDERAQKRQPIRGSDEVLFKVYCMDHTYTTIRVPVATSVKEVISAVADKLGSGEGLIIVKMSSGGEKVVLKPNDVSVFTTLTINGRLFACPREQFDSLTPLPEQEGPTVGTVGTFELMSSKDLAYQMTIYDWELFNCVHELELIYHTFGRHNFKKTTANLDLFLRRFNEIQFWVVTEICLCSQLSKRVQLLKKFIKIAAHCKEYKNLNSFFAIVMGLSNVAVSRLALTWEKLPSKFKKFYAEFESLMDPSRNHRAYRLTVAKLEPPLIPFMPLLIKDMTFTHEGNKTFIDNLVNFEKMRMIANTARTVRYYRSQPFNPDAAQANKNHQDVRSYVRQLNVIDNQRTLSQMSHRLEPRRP
For assay [4] the target is unchanged. Briefly: Confirmatory qHTS for antagonist of cAMP-regulated guanine nucleotide exchange factor 4 (EPAC2) (AID 1645885). Further: nearly all actives have a fitted effect of over 25% in size. Further: potency means the concentration at half of the fitted maximal effect. On activity change, negative = inhibition: on the % scale 0 is the no-effect control and ±100 the full control effect.
For assay [5], the target named is Rap guanine nucleotide exchange factor 3 (Homo sapiens) (UniProt O95398). Briefly: Counterscreen qHTS for antagonist of cAMP-regulated guanine nucleotide exchange factor 3 (EPAC1) (AID 1645888). Further: % of control where 0% means no effect. In a few lines: (§1)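 Measured: fluorescence of BODIPY-GDP bound to Rap1B, which falls as exchange proceeds. Conditions include 50 uM competing GDP, 5 and 30 min reads, and a later cAMP challenge for antagonist detection.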
Rap guanine nucleotide exchange factor 3 (Homo sapiens), sequence (O95398 whole entry, looked up): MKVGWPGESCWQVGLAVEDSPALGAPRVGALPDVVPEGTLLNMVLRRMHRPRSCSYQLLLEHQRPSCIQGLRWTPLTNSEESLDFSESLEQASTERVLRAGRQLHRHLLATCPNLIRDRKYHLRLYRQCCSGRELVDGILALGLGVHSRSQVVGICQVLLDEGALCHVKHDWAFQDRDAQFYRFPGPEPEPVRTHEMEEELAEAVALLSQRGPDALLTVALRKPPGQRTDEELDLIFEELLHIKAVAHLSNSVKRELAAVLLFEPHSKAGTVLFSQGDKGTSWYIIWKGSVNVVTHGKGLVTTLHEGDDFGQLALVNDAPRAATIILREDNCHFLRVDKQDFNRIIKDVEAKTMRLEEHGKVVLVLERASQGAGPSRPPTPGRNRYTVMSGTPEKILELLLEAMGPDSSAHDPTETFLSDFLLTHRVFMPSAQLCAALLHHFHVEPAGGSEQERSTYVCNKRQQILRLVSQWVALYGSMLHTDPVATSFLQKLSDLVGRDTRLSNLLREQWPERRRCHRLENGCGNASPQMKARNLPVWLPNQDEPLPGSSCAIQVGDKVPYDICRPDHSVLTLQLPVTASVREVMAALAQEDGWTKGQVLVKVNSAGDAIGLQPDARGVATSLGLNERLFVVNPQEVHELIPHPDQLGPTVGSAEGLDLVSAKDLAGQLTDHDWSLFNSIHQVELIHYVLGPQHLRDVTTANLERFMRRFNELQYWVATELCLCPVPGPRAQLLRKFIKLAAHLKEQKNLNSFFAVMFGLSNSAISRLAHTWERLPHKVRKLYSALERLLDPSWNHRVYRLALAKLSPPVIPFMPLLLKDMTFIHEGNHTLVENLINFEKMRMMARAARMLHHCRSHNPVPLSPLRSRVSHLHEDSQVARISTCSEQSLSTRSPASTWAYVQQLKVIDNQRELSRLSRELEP

For assay [6] the target is unchanged. Briefly: Counterscreen qHTS for agonist of cAMP-regulated guanine nucleotide exchange factor 3 (EPAC1) (AID 1645889). Further: % of control where 0% means no effect; nearly all actives have a fitted effect of over 40% in size. In a few lines:
as §1

Assay [7] addresses Cytochrome P450 3A4 (Homo sapiens) (UniProt P08684). Briefly: qHTS Assay for Inhibitors and Substrates of Cytochrome P450 3A4 (AID 884). Further: series mostly up to about 57 µM; on the % scale 0 is the no-effect control and ±100 the full control effect; nearly all actives have a fitted effect of over 50% in size. Put shortly:
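Luminescent readout of luciferin produced by CYP3A4 (20 nM) dealkylation of Luciferin-PPXE, 25 uM (its KM). NADPH-driven reaction ran 60 min at RT after 10 min compound preincubation; data scaled to 57 uM ketoconazole as 100% inhibition.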

The nature of assay [8]: Confirmation and Secondary Assay for Modulators of Hemoglobin Beta Chain Splicing at IVS2 654 locus (AID 910). Further: % of control where 0% means no effect. Put shortly: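 HeLa cells stably carrying EGFP interrupted by mutant beta-globin IVS2-654 intron (CMV-driven) were treated with compound for 2 days at 37C; corrected splicing was scored as total peak GFP intensity per well (488 nm excitation, 500-520 nm emission).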

A short description of assay [9]: Confirmation and Secondary Assay for Modulators of Hemoglobin Beta Chain Splicing at IVS2 705 locus (AID 930).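 Further: HeLa cells stably expressing the EGFP-705 splicing reporter; GFP fluorescence per well restored by corrected splicing of the IVS2-705 intron in EGFP; series mostly up to about 46 µM; % of control where 0% means no effect.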 In a few lines: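 HeLa cells stably carrying EGFP interrupted by mutant beta-globin intron 2 (IVS2-705) treated 2 days at 37C with compound; 500 nM antisense PNA as control. Correct splicing read as total peak GFP intensity per well by laser-scanning cytometry.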

These results are taken from PubChem BioAssay (NCATS).

Unmarked numbers belong to inactive results. Inconclusive results are not listed. Activity calls are given as the source filed them. The call rests on the fitted dose curve; in most records, active means well fitted curve in the direction sought with a large enough effect; inconclusive means small, poorly fitted or top-dose-only effect, or another doubt; inactive means no such curve, though single readings can be large; an effect the other way counts as inactive or inconclusive.

Cytochrome P450 3A4 (Homo sapiens), sequence (P08684 whole entry, looked up): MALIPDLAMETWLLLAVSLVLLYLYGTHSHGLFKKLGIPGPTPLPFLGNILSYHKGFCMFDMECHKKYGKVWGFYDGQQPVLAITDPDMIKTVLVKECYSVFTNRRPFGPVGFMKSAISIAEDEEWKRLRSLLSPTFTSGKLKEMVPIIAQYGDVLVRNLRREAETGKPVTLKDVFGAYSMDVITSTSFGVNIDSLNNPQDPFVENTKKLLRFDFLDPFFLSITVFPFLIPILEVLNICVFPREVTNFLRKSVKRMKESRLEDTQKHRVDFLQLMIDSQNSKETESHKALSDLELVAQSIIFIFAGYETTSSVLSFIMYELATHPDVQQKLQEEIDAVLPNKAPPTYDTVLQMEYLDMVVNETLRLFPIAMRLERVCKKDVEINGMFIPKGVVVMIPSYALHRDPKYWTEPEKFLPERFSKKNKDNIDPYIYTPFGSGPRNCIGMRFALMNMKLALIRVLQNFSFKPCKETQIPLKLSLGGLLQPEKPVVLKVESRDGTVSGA

With `C[C@@H](c1ccccc1)N1Cc2ccccc2Oc2cc(Br)ccc2S1(=O)=O`, the Potency result in assay [1], in [2], in assay [3], in assay [5] and in [6] was “inactive” throughout. The Potency in assay [4] is 2.69 µM (active).
On to `Cc1c(C(=O)OCC(=O)N2CCCC2=O)oc2ccccc12`, for which the Potency entry in [2], in assay [3], in [4] and in assay [5] was “inactive” in each case.
With `CC1CCCCC1NC(=O)COC(=O)c1c2c(nc3ccccc13)/C(=C/c1ccco1)CC2` (centres undefined), the Potency in [1] was 75.7 µM (active). Further, the Potency entry in assay [2], in assay [3], in [4], in [5] and in [6] was “inactive” throughout.
On to `COC(=O)CCC(C)C1CCC2C3CC[C@H]4CC(O)CC[C@@]4(C)C3CC(O)[C@]12C` (some centres undefined), for which the Potency entry in [7], in assay [8] and in assay [9] was “inactive” each time.
In the case of `COc1ccc(CNc2cccnc2)c(OC)c1OC`, the Potency entry in assay [2] and in assay [4] was “inactive” each time. For the same compound, the activation in assay [3] was -6.76% [at 17.1 µM, percent relative to cAMP agonist control]; in assay [6], 15.5% [at 30.8 µM]. Further, in assay [5], the activity change, negative = inhibition is -16% [at 30.8 µM].
